Growth data for 16 compounds are collected here from PubChem BioAssay (NCI).

Among the test systems are T-47D breast; BT-549 breast; MDA-MB-435 melanoma; SW-620 colon; MCF7 breast; HCT-116 colon; HCC-2998 colon; KM12 colon.
Common to all, as to assay: NCI-60 one-dose screen, 48 h (100 = growth as untreated, 0 = no growth, -100 = all killed)
Holding throughout (conditions): 10 µM unless noted

About 83,000 compounds went through this panel and 20% of them were active in at least one assay; those are over-represented in the sample as a whole.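 How to read the values: 0–100, growth inhibition (40 = 60% inhibited); 0, no net growth; -100 to 0, cell death (-40 = 40% of starting cells died; -100 = all dead).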 A number with no mark means an inactive call. Active and inactive are the calls of the source. The calls were made as follows: active = growth percent below 10; inactive = the rest.

For the compound `CCN(CC)c1ccc(C(=O)c2ccccc2)cc1`, the growth with T-47D breast was 83.3%; with BT-549 breast it was 109%; with MDA-MB-435 melanoma, 105%; with SW-620 colon it was 102%; in the assay with MCF7 breast it was 98.7%; with HCT-116 colon, 91.3%. Moreover, the growth was 107% in the assay on HCC-2998 colon and 101% with KM12 colon.
As for `Nc1c(C(=O)Nc2ccnc3ccccc23)sc2nc3c(cc12)CN(Cc1ccccc1)CC3`, the growth is 38.5% in the assay with T-47D breast; 30.8% with BT-549 breast; 73.6% in the assay on MDA-MB-435 melanoma; 95.3% in the assay with SW-620 colon; 68.9% in the assay on MCF7 breast; 45% with HCT-116 colon. The growth was 103% in the assay on HCC-2998 colon and 79.7% in the assay on KM12 colon.
As for `CCCCOc1ccc(/C=N/Nc2cc(C)nc3ccc(Br)cc23)cc1`, the growth is 82.5% in the assay on T-47D breast; 99% in the assay with BT-549 breast; -4.43% (active) with MDA-MB-435 melanoma; -70.5% (active) in the assay on SW-620 colon; -52.1% (active) with MCF7 breast; -69.6% (active) in the assay with HCT-116 colon. Also, the results for the growth in the assay on HCC-2998 colon and with KM12 colon were -53.9% (active) and -4.11% (active), respectively.
For `O=C(C1CCC1)N1N=C(c2ccc(-n3ccc(C(F)(F)F)n3)cc2)CC1c1ccc[nH]1` (stereo not drawn), the growth was 78% with T-47D breast; 119% with BT-549 breast; 99.7% in the assay with MDA-MB-435 melanoma; 103% in the assay on SW-620 colon; 91.9% in the assay with MCF7 breast; 94.4% in the assay on HCT-116 colon. In addition, the growth with HCC-2998 colon was 113%; in the assay with KM12 colon it was 89.7%.
As for `C/C(=N\Nc1cc(C)nc2ccc(Br)cc12)c1ccc([N+](=O)[O-])cc1`, the growth with T-47D breast was 62%; in the assay on BT-549 breast, 105%; with MDA-MB-435 melanoma it was 72.6%; in the assay with SW-620 colon, 49.3%; in the assay on MCF7 breast, 43.9%; in the assay with HCT-116 colon, 13.3%. The growth with HCC-2998 colon was 55.8%; in the assay with KM12 colon it was 75.5%.
For the compound `O=C(Nc1ccc(NC(=O)c2cc(=O)[nH]c3ccccc23)cc1)Nc1cccc(Cl)c1`, the growth was 68.6% in the assay with T-47D breast; 79% in the assay with BT-549 breast; 97% in the assay with MDA-MB-435 melanoma; 89.9% in the assay with SW-620 colon; 76% in the assay on MCF7 breast; 82% in the assay on HCT-116 colon. Also, the growth with HCC-2998 colon was 83.6%; in the assay with KM12 colon it was -55.9% (active).
For the compound `COc1ccc(/C=C/c2nc(Nc3cccc(NC(C)=O)c3)c3ccccc3n2)cc1`, the growth is 70% in the assay with T-47D breast; 92.1% with BT-549 breast; 85.2% with MDA-MB-435 melanoma; 92.1% with SW-620 colon; 49.9% in the assay with MCF7 breast; 81.3% with HCT-116 colon. Also, the growth was 88.4% in the assay on HCC-2998 colon and 83.2% in the assay on KM12 colon.
Consider `COCCCN1CC(O)=C(c2nc(-c3ccc(C)cc3)cs2)C1=N`, for which the growth in the assay with T-47D breast is 97.5%; with BT-549 breast it was 103%; in the assay on MDA-MB-435 melanoma, 105%; in the assay on SW-620 colon, 104%; in the assay with MCF7 breast it was 360%; in the assay with HCT-116 colon, 90.3%. The growth in the assay with HCC-2998 colon was 112%; with KM12 colon, 120%.
`COc1cccc(C(=O)NNc2nc(Cl)nc(N3CCN(C(c4ccccc4)c4ccccc4)CC3)n2)c1`: the growth is 83.3% in the assay with T-47D breast; 81.6% in the assay on BT-549 breast; 97.2% in the assay on MDA-MB-435 melanoma; 33.9% in the assay on SW-620 colon; 88% in the assay on MCF7 breast; 39.2% in the assay on HCT-116 colon. Besides, the growth was 64% in the assay with HCC-2998 colon and 90.2% in the assay with KM12 colon.
Turning to `COc1ccc(/C=C/c2nc(Nc3ccc(S(=O)(=O)NC(C)=O)cc3)c3ccccc3n2)cc1`, the growth in the assay on T-47D breast is 67.7%; in the assay on BT-549 breast, 86.8%; with MDA-MB-435 melanoma, 63%; with SW-620 colon, 68.2%; with MCF7 breast, 46.7%; in the assay with HCT-116 colon it was 47.4%. The figures for the growth in the assay with HCC-2998 colon and in the assay with KM12 colon were 82.1% and 57.8%, respectively.
As to `N#C/C(=C\c1ccccn1)c1nc2cc(Cl)ccc2s1`, the growth is 27.7% in the assay on T-47D breast; 33.3% in the assay on BT-549 breast; 74.7% with MDA-MB-435 melanoma; 77.5% in the assay with SW-620 colon; 37.1% in the assay with MCF7 breast; 55% with HCT-116 colon. The growth is 92.7% in the assay on HCC-2998 colon and 96.2% with KM12 colon.
For `OCc1cnccc1NCCCCOc1ccc(Oc2ccccc2)cc1`, the growth is 35.4% with T-47D breast; 62.6% with BT-549 breast; 59.9% in the assay on MDA-MB-435 melanoma; 49.2% in the assay on SW-620 colon; 33.2% in the assay with MCF7 breast; 31.3% in the assay with HCT-116 colon. Also, the growth was 89.6% in the assay with HCC-2998 colon and 64.8% with KM12 colon.
`CC(=O)O[C@@H]1C2CCC3C(CC[C@@]4(C)C3CC[C@@H]4C(C)N(C)C)[C@@]2(C)CC[C@@H]1NC(=O)C=C(C)C` (stereo partly drawn): the growth in the assay with T-47D breast is -28% (active); in the assay on BT-549 breast, 26.4%; in the assay with MDA-MB-435 melanoma it was -47.4% (active); in the assay on SW-620 colon, -64.5% (active); in the assay on MCF7 breast, -16.9% (active); with HCT-116 colon, -55% (active). The growth in the assay with HCC-2998 colon is -23.5% (active); with KM12 colon it was 9.21% (active).
For `COc1cc2oc(-c3cccc(C(=O)Nc4ccccc4)c3)cc(=O)c2c(O)c1OC`, the growth with T-47D breast is 55.8%; in the assay on BT-549 breast, 60.1%; in the assay on MDA-MB-435 melanoma, 58.3%; with SW-620 colon, 94.3%; with MCF7 breast it was 78.1%; in the assay with HCT-116 colon, 46.3%. Also, the growth was 89.7% in the assay on HCC-2998 colon and 57.8% in the assay with KM12 colon.
As for `CN(CCN(C)c1ccc(C(=N)N)cc1)c1ccc(C(=N)N)cc1`, the growth with T-47D breast was 163%; in the assay on BT-549 breast, 86%; with MDA-MB-435 melanoma, 90.5%; in the assay on SW-620 colon it was 104%; in the assay on MCF7 breast it was 108%; in the assay with HCT-116 colon, 104%. In addition, the growth was 97% with HCC-2998 colon and 91.3% in the assay on KM12 colon.
As for `Oc1ccc(C(c2ccc(O)cc2)c2ccc(Br)cn2)cc1`, the growth is -38.5% (active) in the assay with T-47D breast; -42.6% (active) in the assay with BT-549 breast; 100% in the assay on MDA-MB-435 melanoma; 102% in the assay with SW-620 colon; -20.5% (active) in the assay with MCF7 breast; 19.4% with HCT-116 colon. For the same compound, the growth in the assay with HCC-2998 colon was 3.49% (active); in the assay on KM12 colon, 16%.
